Test results: ChEMBL document CHEMBL1961873, “Compounds: GSK PKIS; Assays: Nanosyn kinase panel” (2012)

Each compound was assayed against Macrophage-stimulating protein receptor (Homo sapiens) (UniProt Q04912). Settings: at 0.1 µM.
Macrophage-stimulating protein receptor (Homo sapiens), sequence (Q04912 25-304 limits assumed): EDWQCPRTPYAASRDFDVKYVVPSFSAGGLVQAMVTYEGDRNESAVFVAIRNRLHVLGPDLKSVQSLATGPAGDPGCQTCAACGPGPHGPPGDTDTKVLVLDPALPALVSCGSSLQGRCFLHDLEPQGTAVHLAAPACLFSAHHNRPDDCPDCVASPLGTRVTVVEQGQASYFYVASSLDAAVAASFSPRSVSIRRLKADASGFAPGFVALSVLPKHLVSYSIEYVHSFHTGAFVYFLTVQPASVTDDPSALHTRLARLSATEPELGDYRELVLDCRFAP
Macrophage-stimulating protein receptor (Homo sapiens), sequence (Q04912 310-1400 limits assumed): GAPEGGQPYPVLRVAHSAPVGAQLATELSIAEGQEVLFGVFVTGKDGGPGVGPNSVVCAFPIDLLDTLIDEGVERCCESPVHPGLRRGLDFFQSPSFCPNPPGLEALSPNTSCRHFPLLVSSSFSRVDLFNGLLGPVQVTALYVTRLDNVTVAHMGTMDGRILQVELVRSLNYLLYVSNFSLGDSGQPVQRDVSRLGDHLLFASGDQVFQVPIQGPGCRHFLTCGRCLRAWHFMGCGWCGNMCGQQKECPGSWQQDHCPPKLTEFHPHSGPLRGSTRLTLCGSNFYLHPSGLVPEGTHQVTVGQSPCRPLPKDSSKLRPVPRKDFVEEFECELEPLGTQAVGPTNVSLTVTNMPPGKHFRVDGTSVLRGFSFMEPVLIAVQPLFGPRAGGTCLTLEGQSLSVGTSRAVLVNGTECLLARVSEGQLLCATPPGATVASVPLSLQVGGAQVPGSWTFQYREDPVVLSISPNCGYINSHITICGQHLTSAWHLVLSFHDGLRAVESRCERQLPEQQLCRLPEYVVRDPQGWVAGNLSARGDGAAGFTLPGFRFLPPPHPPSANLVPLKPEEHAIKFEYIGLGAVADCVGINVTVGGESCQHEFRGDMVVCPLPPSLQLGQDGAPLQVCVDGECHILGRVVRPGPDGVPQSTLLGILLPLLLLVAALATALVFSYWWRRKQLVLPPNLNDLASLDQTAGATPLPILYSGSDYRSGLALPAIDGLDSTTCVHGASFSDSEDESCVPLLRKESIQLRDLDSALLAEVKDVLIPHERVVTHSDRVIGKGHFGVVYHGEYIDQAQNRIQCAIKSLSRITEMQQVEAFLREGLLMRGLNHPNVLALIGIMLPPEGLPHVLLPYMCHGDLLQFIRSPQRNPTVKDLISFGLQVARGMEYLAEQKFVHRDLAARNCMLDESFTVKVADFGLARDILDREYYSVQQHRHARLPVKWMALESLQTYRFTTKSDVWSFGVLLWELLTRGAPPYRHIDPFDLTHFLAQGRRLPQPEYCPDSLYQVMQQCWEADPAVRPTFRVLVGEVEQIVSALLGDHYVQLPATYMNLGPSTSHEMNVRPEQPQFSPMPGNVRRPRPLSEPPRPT

Row | Structure (SMILES) | inhibition [%]
1 | [O-][S+]1CCN(Cc2ccc(-c3ccc4ncnc(Nc5ccc(OCc6ccccc6)c(Cl)c5)c4c3)o2)CC1 | 1.76
2 | C[C@@H](Oc1cc(-n2cnc3ccc(OC[C@@H](O)CO)cc32)sc1C(N)=O)c1ccccc1Cl | -4.17
3 | OCc1ccc(-c2nc(-c3ccccn3)c(-c3ccc4c(c3)OCO4)[nH]2)cc1 | -1.95
4 | NS(=O)(=O)c1ccc(Nc2cc(-c3cccc(O)c3)n[nH]2)cc1 | 5.75
5 | Nc1ccc(C#Cc2cncnc2Nc2ccc(OCc3cccc(F)c3)c(Cl)c2)cc1 | 7.87
6 | Cc1ccc(Nc2ccnc(Nc3cccc(C(N)=O)c3)n2)cc1O | 0.19
7 | CCCN1CCCC(c2ccc(Nc3nc(Nc4cc(F)ccc4C(N)=O)c4cc[nH]c4n3)c(OC)c2)C1 (stereo unspecified) | 0.58
8 | N#Cc1cccc(Nc2nccc(-c3cnn4ncccc34)n2)c1 | -3.06
9 | COc1cc(Nc2nccc(-c3cnn4ncccc34)n2)cc(OC)c1 | 4
10 | CS(=O)(=O)CCNCc1nc(-c2ccc3ncnc(Nc4ccc(OCc5cccc(C(F)(F)F)c5)cc4)c3c2)cs1 | 4.48
11 | Cc1ccc(O)cc1Nc1ccnc2ccc(S(C)(=O)=O)cc12 | 5.15
12 | Cc1nc(-c2ccccc2)n2nc(NCCCN3CCOCC3)ncc12 | 2.7
13 | COc1cccc(-n2ncc3c(N/N=C/c4ccc(S(C)(=O)=O)cc4)ncnc32)c1 | 29.4
14 | NC(=O)c1sc(-n2cnc3ccccc32)cc1OCc1ccccc1Br | 9.12
15 | CS(=O)(=O)Nc1cccc(-c2ccc3c(NC(=O)C4CC4)n[nH]c3c2)c1 | -6.3
16 | COc1cccc(-n2ncc3c(N/N=C/c4ccc(C)cc4)ncnc32)c1 | 2.1
17 | NS(=O)(=O)c1cccc(Nc2cc(-c3ccc(F)cc3)n[nH]2)c1 | -6.54

Row | Structure (SMILES) | inhibition [%]
18 | COC(=O)c1ccc2c(c1)C(=Cc1cc(Br)c(O)c(Br)c1)C(=O)N2 | 1.56
19 | CCS(=O)(=O)c1ccc(OC)c(Nc2nccc(N(C)c3ccc4c(C)n[nH]c4c3)n2)c1 | 2.28
20 | O=S(=O)(CCOCc1ccc(-c2ccc3ncnc(Nc4ccc(OCc5cccc(F)c5)c(Cl)c4)c3c2)o1)c1ccccc1 | 3.62
21 | Cc1cc(-c2ccccn2)cc(C)c1/C=C/c1cncc(-c2nn[nH]n2)c1 | 3.67
22 | CN(C)C(=O)O[C@@H]1CN[C@@H](C#Cc2cc3ncnc(Nc4ccc(OCc5cccc(F)c5)c(Cl)c4)c3s2)C1 | -3.14
23 | Oc1cccc(-c2nc(-c3ccccc3)[nH]c2-c2ccncc2)c1 | 1.43
24 | CN1CCN(C(=O)c2ccc(NC(=O)Nc3ccc(N(C)c4ccnc(Nc5ccc(CS(C)(=O)=O)cc5)n4)cc3)cc2)CC1 | 18.6
25 | COc1cc(/C=N/Nc2ncnc3c2cnn3C(C)C)ccc1O | 8.98
26 | FC(F)(F)c1ccc(-c2nn3ncccc3c2-c2ccnc(Nc3ccc4c(c3)OCCO4)n2)cc1 | 11.8
27 | Nc1nccc(-c2c(-c3ccc(F)cc3)ncn2CCCN2CCOCC2)n1 | -1.76
28 | Cc1ccc(C(=O)NC2CC2)cc1-c1ccc2[nH]ncc2c1 | -3.31
29 | COc1cc2ncn(-c3cc(OCc4ccccc4S(C)(=O)=O)c(C#N)s3)c2cc1OC | -3.29
30 | COc1ccc2ncnc(Nc3ccc(OCc4ccccc4)cc3)c2c1 | 2.03
31 | COC(=O)Nc1nc2cc(Oc3ccc(NC(=O)Nc4cccc(Br)c4)cc3)ccc2[nH]1 | 1.47
32 | Cc1ccc2c(-c3ccnc(Nc4cccc(C(F)(F)F)c4)n3)c(-c3ccccc3)nn2n1 | 2.85
33 | COc1cc2ncnc(Nc3ccc(C)c(O)c3)c2cc1OC | 1.46

The compounds below were run against Macrophage-stimulating protein receptor (Homo sapiens) (UniProt Q04912). Settings: at 1 µM.

Row | Structure (SMILES) | inhibition [%]
34 | [O-][S+]1CCN(Cc2ccc(-c3ccc4ncnc(Nc5ccc(OCc6ccccc6)c(Cl)c5)c4c3)o2)CC1 | 1.89
35 | C[C@@H](Oc1cc(-n2cnc3ccc(OC[C@@H](O)CO)cc32)sc1C(N)=O)c1ccccc1Cl | 6.85
36 | OCc1ccc(-c2nc(-c3ccccn3)c(-c3ccc4c(c3)OCO4)[nH]2)cc1 | -0.55
37 | NS(=O)(=O)c1ccc(Nc2cc(-c3cccc(O)c3)n[nH]2)cc1 | 0.78
38 | Nc1ccc(C#Cc2cncnc2Nc2ccc(OCc3cccc(F)c3)c(Cl)c2)cc1 | 1.71
39 | Cc1ccc(Nc2ccnc(Nc3cccc(C(N)=O)c3)n2)cc1O | 13.3
40 | CCCN1CCCC(c2ccc(Nc3nc(Nc4cc(F)ccc4C(N)=O)c4cc[nH]c4n3)c(OC)c2)C1 (stereo unspecified) | 13.1
41 | N#Cc1cccc(Nc2nccc(-c3cnn4ncccc34)n2)c1 | 15.6
42 | COc1cc(Nc2nccc(-c3cnn4ncccc34)n2)cc(OC)c1 | 22.3
43 | CS(=O)(=O)CCNCc1nc(-c2ccc3ncnc(Nc4ccc(OCc5cccc(C(F)(F)F)c5)cc4)c3c2)cs1 | 2.59
44 | Cc1ccc(O)cc1Nc1ccnc2ccc(S(C)(=O)=O)cc12 | 6.07
45 | Cc1nc(-c2ccccc2)n2nc(NCCCN3CCOCC3)ncc12 | -3.01
46 | COc1cccc(-n2ncc3c(N/N=C/c4ccc(S(C)(=O)=O)cc4)ncnc32)c1 | 44.3
47 | NC(=O)c1sc(-n2cnc3ccccc32)cc1OCc1ccccc1Br | 9.57
48 | CS(=O)(=O)Nc1cccc(-c2ccc3c(NC(=O)C4CC4)n[nH]c3c2)c1 | -6.45
49 | COc1cccc(-n2ncc3c(N/N=C/c4ccc(C)cc4)ncnc32)c1 | 9.64
50 | NS(=O)(=O)c1cccc(Nc2cc(-c3ccc(F)cc3)n[nH]2)c1 | 8.51

Row | Structure (SMILES) | inhibition [%]
51 | COC(=O)c1ccc2c(c1)C(=Cc1cc(Br)c(O)c(Br)c1)C(=O)N2 | 3.36
52 | CCS(=O)(=O)c1ccc(OC)c(Nc2nccc(N(C)c3ccc4c(C)n[nH]c4c3)n2)c1 | 11.8
53 | O=S(=O)(CCOCc1ccc(-c2ccc3ncnc(Nc4ccc(OCc5cccc(F)c5)c(Cl)c4)c3c2)o1)c1ccccc1 | 1.46
54 | Cc1cc(-c2ccccn2)cc(C)c1/C=C/c1cncc(-c2nn[nH]n2)c1 | 3.94
55 | CN(C)C(=O)O[C@@H]1CN[C@@H](C#Cc2cc3ncnc(Nc4ccc(OCc5cccc(F)c5)c(Cl)c4)c3s2)C1 | -2.46
56 | Oc1cccc(-c2nc(-c3ccccc3)[nH]c2-c2ccncc2)c1 | 5.25
57 | CN1CCN(C(=O)c2ccc(NC(=O)Nc3ccc(N(C)c4ccnc(Nc5ccc(CS(C)(=O)=O)cc5)n4)cc3)cc2)CC1 | 58.6
58 | COc1cc(/C=N/Nc2ncnc3c2cnn3C(C)C)ccc1O | 17.9
59 | FC(F)(F)c1ccc(-c2nn3ncccc3c2-c2ccnc(Nc3ccc4c(c3)OCCO4)n2)cc1 | 0.63
60 | Nc1nccc(-c2c(-c3ccc(F)cc3)ncn2CCCN2CCOCC2)n1 | 2.17
61 | Cc1ccc(C(=O)NC2CC2)cc1-c1ccc2[nH]ncc2c1 | -6.03
62 | COc1cc2ncn(-c3cc(OCc4ccccc4S(C)(=O)=O)c(C#N)s3)c2cc1OC | 8.3
63 | COc1ccc2ncnc(Nc3ccc(OCc4ccccc4)cc3)c2c1 | 4.46
64 | COC(=O)Nc1nc2cc(Oc3ccc(NC(=O)Nc4cccc(Br)c4)cc3)ccc2[nH]1 | 2.5
65 | Cc1ccc2c(-c3ccnc(Nc4cccc(C(F)(F)F)c4)n3)c(-c3ccccc3)nn2n1 | 13.6
66 | COc1cc2ncnc(Nc3ccc(C)c(O)c3)c2cc1OC | 2.44
